Screening data (PubChem BioAssay)
Shown are actives, neighbours in structure and some others; about 4.5% of the full set was active somewhere.
Mtb FBA inh – Mtb fructose-bisphosphate aldolase inhibition. purified M. tuberculosis FBA, fluorescence read-out. inhibition, % at 1 µM. 360,000 tested, 2.3% active. AID 588726; in the data active = inhibition above about 27%;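 also: 0% = vehicle and 100% = reference inhibitor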
Target sequence (P9WQA3 whole entry, looked up): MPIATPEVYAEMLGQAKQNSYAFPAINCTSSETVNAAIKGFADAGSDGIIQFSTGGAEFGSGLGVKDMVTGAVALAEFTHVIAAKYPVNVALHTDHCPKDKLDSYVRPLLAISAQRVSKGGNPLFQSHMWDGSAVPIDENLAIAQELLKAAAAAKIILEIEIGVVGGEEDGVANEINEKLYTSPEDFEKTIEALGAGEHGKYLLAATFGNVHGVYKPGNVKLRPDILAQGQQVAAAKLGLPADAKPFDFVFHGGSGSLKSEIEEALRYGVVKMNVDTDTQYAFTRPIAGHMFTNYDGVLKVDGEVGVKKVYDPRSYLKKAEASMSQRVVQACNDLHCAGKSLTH
BJeLR viability – kills HRASV12-expressing BJeLR cells. inhibition, % (concentration not given with the values). 300,000 tested, 0.17% active. BJeLR (HRASV12) viability, CellTiter-Glo ATP luminescence, 48 h; in the data active = inhibition above about 50%
PrP UTR inh – suppresses PrP 5' UTR mRNA reporter expression. cell-based PrP 5' UTR mRNA reporter, plate reader. 340,000 tested, 0.35% active. inhibition, % (concentration not given with the values); in the data active = inhibition above about 52%; also: 0 = median of the neutral control wells
PfHsp40 rescue – restores yeast growth despite PfHsp40 toxicity | S. cerevisiae expressing PfHsp40, growth rescue, ATP luminescence | AID 504582 | 340,000 tested, 0.68% active | growth rescue, % at 12.5 µM; in the data active = growth rescue above about 28%, passing the limit was not always enough;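 also: yeast W303a lacking pdr1 and pdr3 grown in galactose medium; growth measured after three days at 30 °C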
GDH-TPI counter – counter-screen for M. tuberculosis FBA inhibitors: GDH-TPI coupled enzymes; GDH-TPI coupled enzyme counterscreen, NADH absorbance; inhibition, % at 4.8 µM; 360,000 tested, 1.2% active; AID 588335; in the data active = inhibition above about 30%;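 also: 0% = DMSO wells and 100% = wells lacking the enzyme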
PrPC surface inh – inhibitors of human cell surface prion protein PrPC | P04156 | TR-FRET read-out | inhibition, % at 13.8 µM | 370,000 tested, 0.43% active | AID 720596; in the data active = inhibition above about 24%; also: 0% = median of the test wells and 100% = reference compound wells
* = called active by the depositor; . = no result shown; + = active, no number.

SMILES	Mtb FBA inh	BJeLR viability	PrP UTR inh	PfHsp40 rescue	GDH-TPI counter	PrPC surface inh
Cc1ccc(NS(=O)(=O)c2cccc([N+](=O)[O-])c2)nc1	0	-4	-9	1	1	-14
COc1cc(/C=C/C(=O)c2ccc3c(c2)OCCO3)cc(OC)c1OC	-3	-1	-31	-1	37*	-11
COc1ccc(C(=O)OCCCN(C)C2CN(Cc3cn(Cc4ccccc4Cl)nn3)S(=O)(=O)C2)cc1OC (centres undefined)	.	.	.	.	.	-1
CCOC(=O)C1CCCN(C(=O)c2cc3ccccc3cc2OC)C1 (centres undefined)	5	.	-7	1	14	1
Nc1c(-c2cccc(Cl)c2)cnn1-c1cccc(C(F)(F)F)c1	0	7	-54	22	-8	15
COc1ccc2cc(OCC(=O)NNC(=O)Nc3ccc(F)cc3)ccc2c1	7	7	2	-2	7	6
CCC[N+](CC#CCO)(CC#Cc1ccccc1)CCC	146*	-1	-29	4	3	2
CN1C(=O)C(C)(C)c2cc(S(=O)(=O)N3CCN(c4ccccc4)CC3)ccc21	-1	3	-6	0	-1	-5
Clc1cccc(Cl)c1/C=C/c1nc2ccccc2[nH]1	138*	-6	-202	22	15	.
Cc1ccc(C(=O)CNc2cc(C)ccc2C)cc1	0	10	0	0	-2	-8
COc1ccc(C(=O)c2sc(NC(C)C)nc2N)cc1OC	-2	.	1	0	37*	-9
CC1CCN(CCCNC(=O)c2cc3c(s2)-c2ccccc2OC3)CC1	+	6	-6	0	8	-19
CCNc1nc(OC)nc(N(OC)S(=O)(=O)c2ccc(C)cc2)n1	2	-3	-27	2	-2	4
O=c1[nH]c2cc(Cl)ccc2c(O)c1-c1cccc(Oc2ccccc2)c1	20	4	0	4	18	-7
CCOc1cc(/C=C2/NC(=O)N(Cc3ccccc3F)C2=O)ccc1O	-2	6	-2	0	40*	-21
COc1ccc(NC(=O)C2Cc3c(-c4ccc(NC(C)=O)cc4)ccnc3O2)cc1OC (centres undefined)	4	.	.	.	3	0
CCn1c(/C=N/Nc2ccc(C(=O)O)cc2)nc2ccccc21	0	-7	6	-1	24	7
CC(C)C[C@@H]1COc2cc(N3CCCC3)ccc2S(=O)(=O)N1C	.	.	.	.	.	9
O=C(/C=C/c1ccc(F)cc1)Nc1ccc(S(=O)(=O)Nc2ncccn2)cc1	2	-2	-15	0	33*	-4
CC(C)c1ccc(C2C3=C(COC3=O)Nc3cc4c(cc32)OCO4)cc1 (centres undefined)	25	58*	51	0	11	17
CN1/C(=C\C=Nc2cc(S(=O)(=O)N3CCOCC3)ccc2N2CCOCC2)C(C)(C)c2ccccc21	-7	2	-18	-1	41*	4
O=C(C=Cc1ccccc1O)c1ccccc1O	-5	.	-58	19	18	9
O=C(NN=Cc1ccc(O)cc1)c1ccccc1NS(=O)(=O)c1cccs1	4	.	-20	-1	37*	-1
CS(=O)(=O)c1ccc2nc(NC(=O)c3cccs3)sc2c1	-2	.	-18	-3	49*	-4
COC(=O)C1=C(C)NC(C)=C(C(=O)OC)C1c1cn(-c2ccccc2)nc1-c1ccco1	22	-10	-8	0	34*	12
SMILES	Mtb FBA inh	BJeLR viability	PrP UTR inh	PfHsp40 rescue	GDH-TPI counter	PrPC surface inh
CN(/N=C/C=C/c1ccccc1)c1cc(=O)n(C)c(=O)[nH]1	-5	-16	-39	0	73*	-12
COc1ccc(OC)c(C(=O)COC(=O)COc2ccccc2F)c1	-1	.	-21	2	5	4
Cc1ccc(NC(=O)CN(C)C(=O)c2cccnc2Nc2cccc(C(F)(F)F)c2)cc1	-4	-7	-13	567*	-2	-5
COc1ccc(C)cc1NC(=O)COC(=O)c1ccc([N+](=O)[O-])o1	3	5	-36	77*	2	-16
Cc1nc(/C=C\C(=O)O)c2cc(C)oc2n1	+	3	-21	0	8	-10
CCOCCCNC(=O)C(NC(=O)c1ccccc1O)c1ccc(Cl)cc1 (centres undefined)	52*	-8	-4	-1	10	.
COc1ccc(CNC(=O)COc2cc3c(c4oc(=O)cc(C)c24)CCC(C)(C)O3)c(OC)c1	34*	.	.	.	12	2
COc1ccc(-c2ccc(SC)nn2)cc1	4	66*	32	0	-1	-1
O=C(NCC1CCCO1)c1coc2nc3ccccc3nc12 (centres undefined)	126*	-4	-2	0	9	-8
Cc1ccc(-n2c(Cc3cccs3)nnc2SCC(=O)Nc2cccc3ccccc23)cc1	.	.	.	.	.	10
COC(=O)C1CN(Cc2ccc(C)cc2)CCS(=O)(=O)N1Cc1cn(Cc2ccc(OC)cc2)nn1 (centres undefined)	.	.	.	.	.	12
CCCc1cc(C(=O)Cc2ccc(F)cc2)c(O)cc1O	-2	9	-21	1	32*	6
N=c1c(C(=O)NCc2ccc(F)cc2)cc2c(=O)n3ccccc3nc2n1CCCN1CCOCC1	113*	.	-24	0	7	-22
Cc1cc(N2CCN(C(=O)c3ccco3)CC2)c2ccccc2n1	1	-3	-14	-2	17	3
Cc1c[nH]c2cccc(-c3ccc(Cl)cc3Cl)c12	.	.	.	.	.	3
CC[C@H](CCCCCC#N)CCC(=O)N(c1ccccc1)c1ccccc1	.	.	.	.	.	12
CC(C)c1nc2cc(Cl)ccc2n(Cc2ccccc2)c1=O	3	-3	-20	-1	-10	7
COc1ccc([C@H]2OC(=O)C[C@H]2C(=O)N2CCN(C(=O)C3CCCO3)CC2)cc1OC (some centres undefined)	.	.	.	.	.	-7
COCCCNC(=O)c1ccccc1Oc1ccccc1	-1	6	-21	0	0	-7
CN(C)c1ccc(C=NNC(=O)c2cccnc2)cc1	1	.	-26	-1	52*	-1
Cn1c(N2C(=O)CC(Cc3ccccc3)C2=O)nc2ccccc21 (centres undefined)	-1	1	-13	1	6	-7
Cc1ccc(N2CC(C(=O)Nc3ccc(S(=O)(=O)Nc4ncccn4)cc3)CC2=O)cc1C (centres undefined)	-1	6	-24	0	2	-12
O=[N+]([O-])c1cccc2[nH]c(CNc3nc(N4CCOCC4)nc4c3ncn4-c3ccsc3)nc12	.	.	.	.	.	14
CCn1c(SCC(=O)Nc2ccc(C(C)C)cc2)nnc1-c1ccc(C(C)(C)C)cc1	.	.	.	.	.	-7
Cc1c(O)ccc2cc(S(=O)(=O)c3ccccc3)c(=O)oc12	+	3	-28	0	3	-4
CN(C)c1ccc(C=c2c3ccccc3n3c2cc(-c2ccccc2)[n+]3C)cc1	-9	.	-17	7	13	-1
